The values below come from PubChem BioAssay AID602240 (Southern Research Specialized Biocontainment Screening …, 2012).

The source made the active and inactive calls. No rule for the calls is given here.

This assay can be described thus: viability loss in Vero 76 cells – cell-based, set 2, cytotoxicity control, dose response (AID 602240). The following applies: Vero 76 cells viability, cytotoxicity counter-screen for VEEV; series mostly up to 50 µM. A general note: Counterscreens check selectivity or assay interference.
For `CCN1CCN(Cc2nc3ccc([N+](=O)[O-])cc3c(=O)n2-c2ccccc2F)CC1`, the outcome was inactive.
In the case of `Clc1ccc2nnnc(-c3ccccc3)c2c1` it was “inactive”; in that of `O=c1c2cc([N+](=O)[O-])ccc2nc(CN2CCN(c3ccccc3)CC2)n1-c1ccccc1F`, “inactive”.
In the case of `O=C(Oc1ccc2ccccc2c1Br)N1CCCCCC1` it was “inactive”; in that of `O=c1nc(Nc2ccc(OCc3ccccc3)cc2)sc2ncccc12`, “inactive”.
